Test results: PMC12136788
Over roughly 24,000 sequences, “enrichment r” has its median near 0.99; the highest 2% begin near 3.7. This is one part of a sample in which the highest values are shown more often than they occur.

T1: UNK ZnF1-3 (human, UniProt Q9C0B0 31-174)
T1 sequence: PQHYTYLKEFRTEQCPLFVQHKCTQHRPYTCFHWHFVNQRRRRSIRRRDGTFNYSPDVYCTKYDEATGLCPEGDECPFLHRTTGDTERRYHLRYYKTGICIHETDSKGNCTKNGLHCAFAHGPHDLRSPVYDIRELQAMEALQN

B1: chr5:61651017:61651018:+_ENSG00000068796_ENST00000381103|hu_hu|FALSE|FALSE (ssRNA)
RNA: GGGAGUUCUACAGUCCGACGAUCCCUAUGUUCAUCAAUAGGAUCUGCUGUUGUUAAUGGUCUAUAAUCCAAACUUCCUCUAAAGUCUCUGAUCAUACACAUAAUUUCAUAAUUUGGGUUUGUAGCAUCAACGUCCUGGGCUCUCAACAGAGGAUUGAGCAUCA
B2: chrX:131339380:131339381:-_ENSMUSG00000033436_ENSMUST00000035559|mus_hu|FALSE|FALSE (ssRNA)
RNA: GGGAGUUCUACAGUCCGACGAUCACUGAGAAGUUUCUUCAACAUAUCUGGAUUUUCAGCAAAAUUCGAAAGGAUUUUCAAAAUCUCAACCUUGAUUUUUCCACCUCCCUGAGAUAGCAAACGGAAAAAGUUUGCAAUGGAAUUCAACAGAGGAUUGAGCAUCA
B3: chr8:95500983:95500984:-_ENSG00000164944_ENST00000437199|hu_hu|hu_hu_hu_mus_True|58_68 (ssRNA)
RNA: GGGAGUUCUACAGUCCGACGAUCAGAACACAUCUAUCGAGUAAAGGACCGUACAUGACGGCCUCUAACCACUGCCUCCACUAACAACUUUCCUCUCGAGCCUCCACUGCCGCUAUUUGUACUAGCCCAGGACGGUCCCAGGCCCAACAGAGGAUUGAGCAUCA
B4: 37721237_37722996_1653_CDS_ENSG00000082068_ENST00000265107|human|control|control (ssRNA)
RNA: GGGAGUUCUACAGUCCGACGAUCUGCCUUCCGCUGGGUUUUAACCACACAUAAUUUUGCUCCCCUCUGACUCUUGUUGGGGUCGUAAUAGACUUUAGCCAAUCCAUUUCCAGUUCCAACCAUGAUCUGGUUCAGCUUUGGAUGCAACAGAGGAUUGAGCAUCA
B5: 55795476_55800851_1969_CDS_ENSG00000138041_ENST00000407823|human|control|control (ssRNA)
RNA: GGGAGUUCUACAGUCCGACGAUCCCGCCUCAUAAAGCGAAGGGCACACAAGGCCAGAAAAGUGUGCUUUGAAUUCAUCAAGACCAAGACUCUUCUUAGCAAGUCCUUGUUCAUAAUAUAGUUUUUUAUGUGAUAUGUGUGAUGCAACAGAGGAUUGAGCAUCA
B6: chr19:8913615:8913616:-_ENSMUSG00000071658_ENSMUST00000096259|mus_hu|mus_mus_mus_hu_False|1_98 (ssRNA)
RNA: GGGAGUUCUACAGUCCGACGAUCAGGGUACCAAAACACCCUGCCUCAAAUGGGUGCCCCACCCAGUAGGGAGUUGCAGCUGAAAGUAUCUGAUGCAGAAGCAGUGACUAUACGAAAGGAGGCCCCUGGGGAGGGCCCGAGAUCCAACAGAGGAUUGAGCAUCA
B7: 69202206_69203042_311_CDS_ENSG00000135679_ENST00000462284|human|control|control (ssRNA)
RNA: GGGAGUUCUACAGUCCGACGAUCUGAGGUGGUUACAGCACCAUCAGUAGGUACAGACAUGUUGGUAUUGCACAUUUGCCUGCUCCUCACCAUCCGGGGUUUUCGCGCUUGGAGUCGGGGGUCCCUCAAGACUCCCCAGUUUCCCAACAGAGGAUUGAGCAUCA
B8: chr3:41281487:41281488:+_ENSG00000168036_ENST00000349496|hu_hu|motif|central (ssRNA)
RNA: GGGAGUUCUACAGUCCGACGAUCCUACGAGAGACUUAAAAAACAGUUACUGCAAAAAAAAAAAAAAAAAAAAAAAAAGAGCGGCUUCAAAGCAAGCAAAGUCAGUACCAUUACAGAUAUUCUUAAAAAAAAAAAAAAAAAAAUCAACAGAGGAUUGAGCAUCA
B9: chr1:100327937:100327938:+_ENSG00000162688_ENST00000361915|hu_hu|motif|central (ssRNA)
RNA: GGGAGUUCUACAGUCCGACGAUCUUCUUUUGCAACCCUAAGUCUGCUUUCCCAUUCAUCAAAAGGUCCCAAACACUUAGCGGAAAAUGUCUGAAGAGUAACACAGUCCAAGGGUAGCACAUGAUUAUCAGCACCAACACGUAACAACAGAGGAUUGAGCAUCA
B10: 97946324_97946444_1485_ncRNA_ENSMUSG00000021666_ENSMUST00000159321|mouse|control|control (ssRNA)
RNA: GGGAGUUCUACAGUCCGACGAUCUGAUUCUGAAAUCAUGUAAAUUAAGAUUUGUUAGGCUGUUUUUUUUUUAAAUAAACCAUCUUUUUAUUGAUUGAAUCUUUCUAUCCCUGAAUCAAACACUGAAUCUUUUAUGUGAGCAGCCAACAGAGGAUUGAGCAUCA
B11: 116785305_116785425_2892_3pUTR_ENSMUSG00000055531_ENSMUST00000069168|mouse|control|control (ssRNA)
RNA: GGGAGUUCUACAGUCCGACGAUCAAAAAAUGAAAGAAAGGAAAAAAAAAGAAAAAAAAAUCAGCUGAUUAACUCUAAUCAAGCAUAGAUCAACAAGGUUACAGGAAUACACACACAAUUCCUUGAGCCAUGAAGACAGUGUAACAACAGAGGAUUGAGCAUCA
B12: chr1:135503150:135503151:-_ENSMUSG00000090553_ENSMUST00000166915|mus_hu|motif|central (ssRNA)
RNA: GGGAGUUCUACAGUCCGACGAUCUUCUGCAUCAUCUAAUACAAGGUUCAUAUACUCAUCAAAACCAAUGAUACAGCCUUCGGUCCGCAUAUUCACUUGCUCAUAGAGCCACACCUGAAUCCGCGAUCUCUGAAAUAAUCAUAACAACAGAGGAUUGAGCAUCA
B13: chr4:40680069:40680070:+_ENSMUSG00000028410_ENSMUST00000030118|mus_hu|motif|central (ssRNA)
RNA: GGGAGUUCUACAGUCCGACGAUCAAAAUCAGAGCUUUUAUAUUUGCGUUUAUUCUUCAUUUAACUUUUUAAAACACGGCGGUAGUUUAUUAAAACAAAAACAAGAGCAAGUAGUGAGCAUAUUAUGAUUACAGUCCUUCACUCCAACAGAGGAUUGAGCAUCA
B14: chr1:38489359:38489360:+_ENSG00000183520_ENST00000537711|hu_mus|FALSE|FALSE (ssRNA)
RNA: GGGAGUUCUACAGUCCGACGAUCAGUCAUGAUUACAAAACAGGAAGACCAAGCCAUUUGAAUUAAUAAAAUCUGAAGUUAUUACAAAAGACAGGAGGAAAAGAUAAUAAUUCUUUUCGAUACAGAAUGCUGAGGCUUAAUUUUCAACAGAGGAUUGAGCAUCA
B15: chr14:31337589:31337590:+_ENSMUSG00000021962_ENSMUST00000022535|mus_mus|motif|central (ssRNA)
RNA: GGGAGUUCUACAGUCCGACGAUCAAUGACCUGUAUCAUAGAAACGAAGACACUUUUCAUUCAAAGAAUAUCUCAAAAUUACGGUUGCUGAAAUAAUCAAAUUCUACAUUAAAAUAUUACCAAACACCAUUACAUGCCAUAAAACAACAGAGGAUUGAGCAUCA
B16: chr1:130270616:130270617:-_ENSMUSG00000026356_ENSMUST00000027602|mus_hu|FALSE|FALSE (ssRNA)
RNA: GGGAGUUCUACAGUCCGACGAUCGUAAUGGUAAUUAAAAGCCAUUUCAAUGUCCAAACCAACAAACUCAGUUAGAUGUCUAUGGGUAUUAGAGUCUUCCGCUCUGAAUACUGGUCCAAUAGAGAAAACCUUCUCAAAAUCAGCCAACAGAGGAUUGAGCAUCA
B17: chr1:58468927:58468928:-_ENSMUSG00000026034_ENSMUST00000148330|mus_mus|mus_mus_mus_hu_False|38_108 (ssRNA)
RNA: GGGAGUUCUACAGUCCGACGAUCAAUCUAUAAUUACGAUGUUCAUUACCUUAGCUAUGUACUUAAUGAACCAAAUUACCCAAACAAAAUAAACAUGUUUACAAAUUAAUGUUAAGAAUUUACAAAGCUGUACAAAAUAACUUACAACAGAGGAUUGAGCAUCA
B18: 67235911_67236031_3360_3pUTR_ENSMUSG00000036371_ENSMUST00000042990|mouse|control|control (ssRNA)
RNA: GGGAGUUCUACAGUCCGACGAUCAACAUUCAAAAAUCUUAAACAAGAAUUAUCUUACGAUAAUGAAAAAGGGAAACCAAGAAACAUAUAAAGGGGUUCCCACUUGAUUGCUUUUAUCUUUUAGGAAAUGAGCAUGAAAAUAAACAACAGAGGAUUGAGCAUCA
B19: chr5:122939345:122939346:-_ENSMUSG00000029467_ENSMUST00000031423|mus_mus|FALSE|FALSE (ssRNA)
RNA: GGGAGUUCUACAGUCCGACGAUCCUUUCUGUCCUGUCGAUACACUUUGCCCAUUUCAGGCUCAUAUUCCUUAAGAGCUUCUAUUGCAUUUUCAGCAUUUCUUUCCUGCCACACACCCACGAUUGCAUUGGCUACCAAGAUAAGCAACAGAGGAUUGAGCAUCA
B20: chr7:40134317:40134318:+_ENSG00000065883_ENST00000340829|hu_mus|FALSE|FALSE (ssRNA)
RNA: GGGAGUUCUACAGUCCGACGAUCGGAAGGGUCAUUGCUGUUUGUGAGGACUGUGAUAGGACCAUGGCUAUAUUCAAAUCUAUGGUCCUUGUCUCCACUAAACAACAUGGGACCAGCAUUGAGGUAAAUGUCUCCAUAUCCAGCCAACAGAGGAUUGAGCAUCA
B21: chr11:61557309:61557310:-_ENSG00000134825_ENST00000537328|hu_mus|FALSE|FALSE (ssRNA)
RNA: GGGAGUUCUACAGUCCGACGAUCGAUGCCAACCCAGAGCAGGAGGAAGAGGACUCCAAAGCCCAUGAAGAGUGAGGCCACCAAGGAGAUGAGGAGCUCUUUGUAAAUAUCGCGUGUGUACUUGGUAGAGGUGACCUCGUAAACCAACAGAGGAUUGAGCAUCA
B22: chr17:60744165:60744166:+_ENSG00000011028_ENST00000303375|hu_mus|FALSE|FALSE (ssRNA)
RNA: GGGAGUUCUACAGUCCGACGAUCGUUGAGGUACUUGAGGGGUGAGUUGUCUGACCACUGCCAGCCUCCACUGGUAUCCAGGUCAUUAAGGCCAAUCCAUAGCGUGGAGCUGUAGCCCGUGAGGAGCCCGUUGAUGUAGGUCUGCAACAGAGGAUUGAGCAUCA

The binders below were run against T1, UNK ZnF1-3 (assay: nsRBNS (natural sequence RNA bind-n-seq); RBNS binding buffer (assumed for nsRBNS): 25 mM Tris pH 7.5, 150 mM KCl, 3 mM MgCl2, 0.01% Triton X-100, 500 ug/ml BSA, 20 U/ml SUPERase-In, 4 C; UNK is unkempt and MSI1 is Musashi-1; names of the RNAs are library labels; protein concentration not given here; high values mean tight binding).

Binder	binding signal [enrichment R]
B1	1.64
B2	0.897
B3	1.3
B4	0.501
B5	2.04
B6	1.7
B7	0.532
B8	8.09
B9	1.32
B10	0.66
B11	4.36
B12	1.18
B13	1.05
B14	8.05
B15	0.998
B16	0.771
B17	0.436
B18	5.78
B19	0.9
B20	0.887
B21	2.5
B22	1.03
